# The list is not random: actives were taken first. Their share in the collection is about 0.19%.
# Bcl-2 Bim block: disrupts Bim peptide binding to human Bcl-2; Bead-based flow cytometry, Bim peptide-Bcl-2 binding; inhibition, % at 10 µM; 0.06% of 190,000 active; in the data active = inhibition above about 40%;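 also: 0% = no compound wells with probe peptide and 100% = reference peptide inhibitor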
# Target sequence (P10415 whole entry, looked up): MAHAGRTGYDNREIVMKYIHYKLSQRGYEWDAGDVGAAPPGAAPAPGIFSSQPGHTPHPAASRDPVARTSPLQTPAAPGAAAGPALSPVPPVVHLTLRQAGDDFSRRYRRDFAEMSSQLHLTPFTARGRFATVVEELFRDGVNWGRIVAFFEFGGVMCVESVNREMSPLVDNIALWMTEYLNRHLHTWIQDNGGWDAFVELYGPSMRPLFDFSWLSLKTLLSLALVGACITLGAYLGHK
# Bcl-W Bim block: inhibitors of Bim-Bcl-W interaction, human; 0.02% of 190,000 active; AID 952; Q92843; bead-based flow cytometry, Bim peptide-Bcl-W binding; inhibition, % at 10 µM;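 also: 0% = bound tracer without compound and 100% = peptide blocker; higher means less fluorescent Bim peptide bound to Bcl-W beads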
# Bim-Bfl-1: disrupts Bim binding to human Bfl-1. Bead-based flow cytometry, Bim-Bfl-1 binding inhibition. 0.12% of 190,000 active. inhibition, % at 10 µM. Q16548;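 also: 0% = wells without compound plus tracer and 100% = blocker peptide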
# Bim-Bcl-XL: inhibitors of Bim-Bcl-XL interaction, human; 0.04% of 190,000 active; Bim peptide-Bcl-XL binding, bead flow cytometry, fluorescence; inhibition, % at 10 µM; Q07817; AID 1007
# Bcl-B Bim block: inhibitors of Bim-Bcl-B interaction, human | Q9HD36 | bead-based flow cytometry, Bim peptide-Bcl-B binding | inhibition, % at 10 µM | 0.073% of 190,000 active;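 also: 0% = tracer peptide without compound and 100% = reference inhibitor peptide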
# Target sequence (Q9HD36 whole entry, looked up): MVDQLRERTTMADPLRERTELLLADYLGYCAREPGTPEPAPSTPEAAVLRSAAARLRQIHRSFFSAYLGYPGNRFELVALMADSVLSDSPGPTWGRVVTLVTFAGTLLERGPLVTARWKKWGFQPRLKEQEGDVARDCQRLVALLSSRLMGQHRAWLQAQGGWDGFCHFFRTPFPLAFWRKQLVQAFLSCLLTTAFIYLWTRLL
# Numbers without * were called inactive; . = no result given. Rule as the data show it, unless noted: active = inhibition above about 40%.
SMILES,Bcl-2 Bim block,Bcl-W Bim block,Bim-Bfl-1,Bim-Bcl-XL,Bcl-B Bim block
Cc1ccc(CNC(=O)CCCC(=O)Nc2cc(C)on2)cc1,-3.0,-4.0,-7.0,-4.0,-8.0
O=C(Cn1cncc1-c1ccc([N+](=O)[O-])cc1)Nc1ccccc1F,34.0,14.0,42.0*,15.0,25.0
CCOC(=O)c1oc2ccc(Cl)cc2c1NC(C)=O,0.0,5.0,-1.0,0.0,-1.0
CC(=NCCCn1ccnc1)C1=C(O)c2ccccc2C1=O,87.0*,11.0,63.0*,18.0,86.0*
CC1N(C)c2cccc3cccc(c23)N1C,12.0,29.0,43.0*,9.0,2.0
Cc1ccc(OCc2nnc(NC(=O)c3ccco3)s2)cc1,-10.0,5.0,-10.0,0.0,-6.0
O=C(COc1ccccc1)Nc1ccc2c(c1)Cc1cc(NC(=O)COc3ccccc3)ccc1-2,104.0*,110.0*,91.0*,103.0*,107.0*
COc1ccc(CCNC(=O)c2ccc3nc(-c4ccco4)c(-c4ccco4)nc3c2)cc1OC,11.0,19.0,42.0*,6.0,0.0
Cc1nc(Nc2cccc(C(C)O)c2)c2nnn(Cc3ccc(F)cc3)c2n1 (centres undefined),-1.0,0.0,-5.0,-1.0,0.0
O=C(Nc1nnc(C2CC2)s1)C1Cc2ccccc2CN1S(=O)(=O)c1ccccc1F (centres undefined),77.0*,9.0,.,13.0,.
O=C(Nc1nc2ccccc2[nH]1)C12CC3CC(CC(C3)C1)C2,-6.0,3.0,-7.0,-4.0,-5.0
O=C(c1cc2ccccc2oc1=O)N(c1ccccc1)C1C=CS(=O)(=O)C1 (centres undefined),24.0,28.0,41.0*,38.0,21.0
CC(C)(C)NC(=O)CCN(/N=C/c1ccc([N+](=O)[O-])o1)C1=NS(=O)(=O)c2ccccc21,22.0,36.0,19.0,53.0*,27.0
O=c1nc2c(O)cccn2c2c1c(=O)[nH]c1ccccc12,24.0,32.0,36.0,47.0*,4.0
O=C(N/N=C/c1ccc(-c2ccccc2[N+](=O)[O-])o1)c1cncc(Br)c1,18.0,32.0,28.0,48.0*,24.0
COc1cc(/C=C2\CC/C(=C\c3cc(OC)c(O)c(OC)c3)C2=O)cc(OC)c1O,37.0,43.0*,50.0*,25.0,18.0
CC[n+]1c(/C=C/N(C)c2ccccc2)oc2ccc(Cl)cc21,23.0,18.0,25.0,24.0,12.0
O=C(c1cccc(Oc2ccccc2)c1)N1CCN(c2ccccn2)CC1,-1.0,0.0,-3.0,0.0,0.0
COc1ccc(OC)c(N=c2ssnc2Cl)c1,5.0,7.0,41.0*,0.0,-15.0
COc1ccc(CCNC(=O)CSc2nnc3ccccn23)cc1,-2.0,-3.0,-5.0,-1.0,-3.0
CSCCC(NC(=O)c1cccc([N+](=O)[O-])c1)C(=O)O (centres undefined),-13.0,-7.0,-10.0,-7.0,-10.0
O=C(COc1ccccc1Br)NCc1ccccn1,71.0*,5.0,44.0*,10.0,75.0*
CCN(C(=O)COc1cc(=O)n(CC)c2ccccc12)c1cccc(Cl)c1,-1.0,5.0,-8.0,7.0,-6.0
O=C(N/N=C/c1ccncc1)c1cccc(NC(=O)c2ccccc2Cl)c1,32.0,29.0,34.0,43.0*,21.0
Nc1c(C(=O)NCc2ccco2)sc2nc3c(cc12)C(=O)CCC3,20.0,42.0*,48.0*,16.0,6.0
SMILES,Bcl-2 Bim block,Bcl-W Bim block,Bim-Bfl-1,Bim-Bcl-XL,Bcl-B Bim block
COC(=O)c1ccc(/C=N/NC(=O)CC(=O)NCc2cccnc2)cc1,54.0*,5.0,32.0,3.0,51.0*
CCOc1ccc2noc3c2c1C(=O)c1ccccc1-3,0.0,3.0,3.0,3.0,2.0
S=c1[nH]cc(-c2ccccc2)n1-c1ccccc1Cl,-12.0,-3.0,-14.0,-4.0,26.0
Nc1ccc(N2CCN(c3ccc(F)cc3)CC2)cc1,5.0,4.0,9.0,0.0,-2.0
O=C(OCc1nc2ccccc2[nH]1)C12CC3CC(CC(C3)C1)C2,12.0,0.0,6.0,0.0,42.0*
COCCN=c1scc(-c2ccco2)n1/N=C/c1ccc(O)c(O)c1O,18.0,24.0,41.0*,8.0,-10.0
COc1ccc(CCNC(=O)c2cc(-c3ccco3)on2)cc1OC,1.0,1.0,-3.0,0.0,0.0
N#CC(C#N)=C1C=CC=CN1/C(=C\c1ccccc1Cl)C(=O)c1ccccc1,30.0,34.0,59.0*,16.0,1.0
O=C(N/N=C/c1ccc(O)c(O)c1O)/C(=C/c1ccc([N+](=O)[O-])cc1)NC(=O)c1ccccc1,21.0,27.0,41.0*,5.0,9.0
CCNc1ccc2noc3c2c1C(=O)c1ccccc1-3,1.0,0.0,2.0,0.0,0.0
Cc1cc(NC(=O)CCCC(=O)NCc2ccccc2)no1,51.0*,0.0,27.0,1.0,43.0*
OC(COc1ccc(CNCc2cccnc2)cc1)CN1CCc2ccccc2C1 (centres undefined),-3.0,-2.0,-5.0,-7.0,-7.0
N/C(=N\O)c1ccccc1N1CCCCC1,-4.0,0.0,-4.0,0.0,-7.0
Nc1ccc(N2CCCCCC2)cc1,19.0,30.0,43.0*,6.0,10.0
O=C(Cc1ccccc1)N/N=C/c1cccn1-c1ccc([N+](=O)[O-])cc1,31.0,26.0,21.0,25.0,50.0*
CN(Cc1ccccc1)C(=O)COC(=O)c1ccc(Cl)cc1N,0.0,0.0,-5.0,0.0,0.0
CC(=O)OCCNc1cc(SCc2ccco2)c2nonc2c1[N+](=O)[O-],-1.0,2.0,13.0,-5.0,-11.0
COc1ccccc1-n1c(-c2cc(-c3ccc(F)cc3)n[nH]2)n[nH]c1=S,44.0*,47.0*,38.0,16.0,24.0
S=C(NCCc1ccccc1)NCCc1ccccc1,22.0,29.0,44.0*,39.0,24.0
CC(NCC(O)COCCC12CC3CC(CC(C3)C1)C2)c1ccccc1 (centres undefined),-2.0,1.0,-4.0,-1.0,-1.0
Cc1ccc(NC(=O)CC2S/C(=N/N=C/c3c[nH]c4ccccc34)NC2=O)cc1 (centres undefined),25.0,28.0,42.0*,33.0,27.0
Cc1ccc(/C=N/NC(=O)CSc2nnc(-c3ccc(Cl)cc3)n2-c2ccccc2)o1,0.0,-2.0,0.0,-4.0,48.0*
N#CC(C#N)=C1C=CC=CN1/C(=C\c1ccccc1)C(=O)c1cccs1,4.0,-3.0,6.0,-1.0,-1.0
CC1(C)Cc2ccccc2C(CSc2ccccc2C(=O)O)=N1,-2.0,6.0,-1.0,3.0,3.0
COc1cccc(CN2CCN(C(=S)NCc3ccc(Cl)cc3)CC2)c1,0.0,3.0,0.0,5.0,0.0
O=C(COc1ccc(F)cc1Br)NCc1ccccn1,4.0,0.0,-1.0,-1.0,-1.0
COc1ccc2cc3c(N)c(C(=O)NCc4ccco4)sc3nc2c1,1.0,-1.0,4.0,0.0,-2.0
CC1Nc2ccccc2C(=O)N1NS(=O)(=O)c1ccccc1 (centres undefined),29.0,28.0,43.0*,42.0*,25.0

# Source: PubChem
